Data from the supplement of paper PMC9492666.
Where a name gives a salt, the structure may show the parent alone.

Experiments:
HCC1937 = assay: relative cell viability, compound + RSL3, vs DMSO (fraction of DMSO control); higher = less growth inhibition; settings: 72 h
MDA-MB-231 = assay: as above; settings: 72 h
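Further: breast cancer cell viability read out with the CCK-8 kit after co-treatment of each compound with the ferroptosis inducer RSL3.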

Structure (SMILES) | relative cell viability (HCC1937) | relative cell viability (MDA-MB-231)
COc1ccc(/C=C/c2cc(O)cc(O[C@@H]3O[C@H](CO)[C@@H](O)[C@H](O)[C@H]3O)c2)cc1 [Deoxyrhapontin] + COC(=O)c1ccc([C@H]2c3[nH]c4ccccc4c3C[C@H](C(=O)OC)N2C(=O)CCl)cc1 [RSL3] | 0.532 | 0.693
CCC(CC)CC1(C(=O)Nc2ccccc2SC(=O)C(C)C)CCCCC1 [Dalcetrapib] + COC(=O)c1ccc([C@H]2c3[nH]c4ccccc4c3C[C@H](C(=O)OC)N2C(=O)CCl)cc1 [RSL3] | 0.654 | 0.684
COc1ccc(-c2coc3cc(O)cc(O)c3c2=O)cc1 [Biochanin A] + COC(=O)c1ccc([C@H]2c3[nH]c4ccccc4c3C[C@H](C(=O)OC)N2C(=O)CCl)cc1 [RSL3] | 0.66 | 0.438
CCc1c(-c2ccccc2)c(-c2ccccc2)nn1-c1ccccc1-c1cccc(OCC(=O)O)c1 + COC(=O)c1ccc([C@H]2c3[nH]c4ccccc4c3C[C@H](C(=O)OC)N2C(=O)CCl)cc1 [RSL3] | 0.503 | 0.741
CCN(CC)CCN(Cc1ccc(-c2ccc(C(F)(F)F)cc2)cc1)C(=O)Cn1c(SCc2ccc(F)cc2)nc(=O)c2c1CCC2 [Darapladib] + COC(=O)c1ccc([C@H]2c3[nH]c4ccccc4c3C[C@H](C(=O)OC)N2C(=O)CCl)cc1 [RSL3] | 0.0907 | 0.232
O=C(Nc1ccc(C(O)(C(F)(F)F)C(F)(F)F)cc1)c1ccc(C(F)(F)F)cc1 + COC(=O)c1ccc([C@H]2c3[nH]c4ccccc4c3C[C@H](C(=O)OC)N2C(=O)CCl)cc1 [RSL3] | 0.264 | 0.255
O=c1c(O[C@@H]2O[C@H](CO)[C@@H](O)[C@H](O)[C@H]2O)c(-c2ccc(O)cc2)oc2cc(O)cc(O)c12 [Astragalin] + COC(=O)c1ccc([C@H]2c3[nH]c4ccccc4c3C[C@H](C(=O)OC)N2C(=O)CCl)cc1 [RSL3] | 0.586 | 0.645
CCC(=O)O[C@]1(C(=O)CCl)[C@@H](C)C[C@H]2[C@@H]3C[C@H](F)C4=CC(=O)C=C[C@]4(C)[C@@]3(F)[C@@H](O)C[C@@]21C [Halobetasol Propionate] + COC(=O)c1ccc([C@H]2c3[nH]c4ccccc4c3C[C@H](C(=O)OC)N2C(=O)CCl)cc1 [RSL3] | 0.393 | 0.592
CN(C)C(=N)NC(=N)N [Metformin hydrochloride] + COC(=O)c1ccc([C@H]2c3[nH]c4ccccc4c3C[C@H](C(=O)OC)N2C(=O)CCl)cc1 [RSL3] | 0.855 | 0.605
CCCCCCCCCCCCCCCC(=O)NCCO [Palmidrol] + COC(=O)c1ccc([C@H]2c3[nH]c4ccccc4c3C[C@H](C(=O)OC)N2C(=O)CCl)cc1 [RSL3] | 0.655 | 0.77
COCCNC(=O)Nc1ccc2nc(-c3cccs3)c(-c3cccs3)nc2c1 [Ac-CoA Synthase Inhibitor1] + COC(=O)c1ccc([C@H]2c3[nH]c4ccccc4c3C[C@H](C(=O)OC)N2C(=O)CCl)cc1 [RSL3] | 0.594 | 0.566
Nc1cccc(S(=O)(=O)N2CCCN(S(=O)(=O)c3ccc4c(c3)OCCO4)CC2)c1 + COC(=O)c1ccc([C@H]2c3[nH]c4ccccc4c3C[C@H](C(=O)OC)N2C(=O)CCl)cc1 [RSL3] | 0.382 | 0.632
CCCc1cc(-c2nc(-c3ccc(NS(C)(=O)=O)cc3)cs2)ccn1 + COC(=O)c1ccc([C@H]2c3[nH]c4ccccc4c3C[C@H](C(=O)OC)N2C(=O)CCl)cc1 [RSL3] | 0.322 | 0.551
O=C(O)CC[C@H](O)C(=O)O [L-2-Hydroxyglutaric acid disodium] + COC(=O)c1ccc([C@H]2c3[nH]c4ccccc4c3C[C@H](C(=O)OC)N2C(=O)CCl)cc1 [RSL3] | 0.554 | 0.76
Cc1ccc(C)c(OCCCC(C)(C)C(=O)O)c1 [Gemfibrozil] + COC(=O)c1ccc([C@H]2c3[nH]c4ccccc4c3C[C@H](C(=O)OC)N2C(=O)CCl)cc1 [RSL3] | 0.631 | 0.523
Oc1ccc2c(c1)OCO2 [Sesamol] + COC(=O)c1ccc([C@H]2c3[nH]c4ccccc4c3C[C@H](C(=O)OC)N2C(=O)CCl)cc1 [RSL3] | 0.399 | 0.548
N#Cc1ccc(Oc2cccc(NC(=O)Nc3ccc(Cl)c(C(F)(F)F)c3)c2)cc1 + COC(=O)c1ccc([C@H]2c3[nH]c4ccccc4c3C[C@H](C(=O)OC)N2C(=O)CCl)cc1 [RSL3] | 0.0959 | 0.216
CCNC1(C(N)=O)CCN(c2ncnc3c2nc(-c2ccccc2Cl)n3-c2ccc(Cl)cc2)CC1 [Otenabant] + COC(=O)c1ccc([C@H]2c3[nH]c4ccccc4c3C[C@H](C(=O)OC)N2C(=O)CCl)cc1 [RSL3] | 0.659 | 0.39

Structure (SMILES) | relative cell viability (HCC1937) | relative cell viability (MDA-MB-231)
CC(c1cc2ccccc2s1)N(O)C(N)=O (configuration not stated) [Zileuton] + COC(=O)c1ccc([C@H]2c3[nH]c4ccccc4c3C[C@H](C(=O)OC)N2C(=O)CCl)cc1 [RSL3] | 0.895 | 0.633
C[C@H](CCOc1cccc(CC(=O)O)c1)N(Cc1cccc(C(F)(F)F)c1Cl)CC(c1ccccc1)c1ccccc1 + COC(=O)c1ccc([C@H]2c3[nH]c4ccccc4c3C[C@H](C(=O)OC)N2C(=O)CCl)cc1 [RSL3] | 0.318 | 0.532
CN(C(=O)n1cnc(-c2ccc[n+]([O-])c2)c1)C1CCCCC1 + COC(=O)c1ccc([C@H]2c3[nH]c4ccccc4c3C[C@H](C(=O)OC)N2C(=O)CCl)cc1 [RSL3] | 0.292 | 0.526
CCc1ccc(N(CC(C)C)S(=O)(=O)c2ccc(OCC3CCOCC3)c(CO)c2)cc1 + COC(=O)c1ccc([C@H]2c3[nH]c4ccccc4c3C[C@H](C(=O)OC)N2C(=O)CCl)cc1 [RSL3] | 0.53 | 0.581
Cc1ccc(/C=C2\SC(=S)N(CCCCCC(=O)Nc3ccc(C(=O)O)c(O)c3)C2=O)cc1 + COC(=O)c1ccc([C@H]2c3[nH]c4ccccc4c3C[C@H](C(=O)OC)N2C(=O)CCl)cc1 [RSL3] | 0.632 | 0.577
C=C[C@H]1CN2CC[C@H]1C[C@@H]2[C@@H](O)c1ccnc2ccc(OC)cc12 [Quinidine sulfate] + COC(=O)c1ccc([C@H]2c3[nH]c4ccccc4c3C[C@H](C(=O)OC)N2C(=O)CCl)cc1 [RSL3] | 0.439 | 0.673
CCCC[S+]([O-])c1sc2nc(-c3cccs3)cc(-c3ccccc3)c2c1N (configuration not stated) + COC(=O)c1ccc([C@H]2c3[nH]c4ccccc4c3C[C@H](C(=O)OC)N2C(=O)CCl)cc1 [RSL3] | 0.748 | 0.513
CSc1ccc(C(=O)/C=C/c2cc(C)c(OC(C)(C)C(=O)O)c(C)c2)cc1 [Elafibranor] + COC(=O)c1ccc([C@H]2c3[nH]c4ccccc4c3C[C@H](C(=O)OC)N2C(=O)CCl)cc1 [RSL3] | 0.83 | 0.685
CC(C)C1=CC2=CC[C@@H]3[C@](C)(CCC[C@@]3(C)C(=O)O)[C@H]2CC1 [Abietic Acid] + COC(=O)c1ccc([C@H]2c3[nH]c4ccccc4c3C[C@H](C(=O)OC)N2C(=O)CCl)cc1 [RSL3] | 0.586 | 0.699
c1ccc([C@H]2CN3CCSC3=N2)cc1 [Levamisole hydrochloride] + COC(=O)c1ccc([C@H]2c3[nH]c4ccccc4c3C[C@H](C(=O)OC)N2C(=O)CCl)cc1 [RSL3] | 0.704 | 0.53
NC(=O)c1ncn([C@@H]2O[C@H](CO)[C@@H](O)[C@H]2O)c1N [AICAR (Acadesine)] + COC(=O)c1ccc([C@H]2c3[nH]c4ccccc4c3C[C@H](C(=O)OC)N2C(=O)CCl)cc1 [RSL3] | 0.646 | 0.584
CC(C)c1cc(C(C)C)c(CC(=O)NS(=O)(=O)Oc2c(C(C)C)cccc2C(C)C)c(C(C)C)c1 [Avasimibe] + COC(=O)c1ccc([C@H]2c3[nH]c4ccccc4c3C[C@H](C(=O)OC)N2C(=O)CCl)cc1 [RSL3] | 0.322 | 0.511
CC1=C[C@]2(O)O[C@@]3(CC2=C(C)C)[C@@H](C)CC[C@@H]13 [Curcumenol] + COC(=O)c1ccc([C@H]2c3[nH]c4ccccc4c3C[C@H](C(=O)OC)N2C(=O)CCl)cc1 [RSL3] | 0.369 | 0.517
N=C(N)NC(=N)NCCc1ccccc1 [Phenformin hydrochloride] + COC(=O)c1ccc([C@H]2c3[nH]c4ccccc4c3C[C@H](C(=O)OC)N2C(=O)CCl)cc1 [RSL3] | 0.653 | 0.543
O=C(c1ccc(NS(=O)(=O)c2cccc3cccnc23)cc1)N1CCN(CC2CC2)CC1 [Mitapivat] + COC(=O)c1ccc([C@H]2c3[nH]c4ccccc4c3C[C@H](C(=O)OC)N2C(=O)CCl)cc1 [RSL3] | 0.558 | 0.654
COc1cccc(-n2c(=O)[nH]c3cc(Cl)n(-c4ccc(-c5cccc(OC)c5O)cc4)c3c2=O)c1 + COC(=O)c1ccc([C@H]2c3[nH]c4ccccc4c3C[C@H](C(=O)OC)N2C(=O)CCl)cc1 [RSL3] | 0.395 | 0.572
Cc1nc(-c2nc(-c3ccc(OC(F)(F)F)cc3)no2)nn1Cc1cccc(N2CCC(S(C)(=O)=O)CC2)c1 + COC(=O)c1ccc([C@H]2c3[nH]c4ccccc4c3C[C@H](C(=O)OC)N2C(=O)CCl)cc1 [RSL3] | 0.417 | 0.559
O=C(O)c1cc(F)c2nc(N3[C@@H]4CC[C@H]3C[C@@H](OCc3c(-c5ccccc5OC(F)(F)F)noc3C3CC3)C4)sc2c1 [Tropifexor] + COC(=O)c1ccc([C@H]2c3[nH]c4ccccc4c3C[C@H](C(=O)OC)N2C(=O)CCl)cc1 [RSL3] | 0.603 | 0.63
